Laboratory results reported in PubChem BioAssay (NCI).
Compounds without any hit were thinned out: in the full panel of roughly 83,000, 20% have a hit.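 Single-concentration screen, 48 h exposure, 96-well plates. Endpoint: percent growth. Below 10 = active.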 The source made the active and inactive calls.

The molecules below were run on HL-60(TB) leukemia (assay: NCI-60 one-dose screen, 48 h (100 = growth as untreated, 0 = no growth, -100 = all killed)). Conditions: 10 µM unless noted.

`CC1(C)NCCC[C@]2(C)[C@H]3CC(=O)[C@H]4[C@@H]5C[C@](C)(CO)CC[C@]5(C)CC[C@@]4(C)[C@]3(C)CC[C@@H]12` was tested. Which growth did it give?
The growth was 102% (inactive).

How did the growth turn out when `Clc1ccc2c(NCCNc3nc(-c4ccccc4)cc(-c4ccccc4)n3)ccnc2c1` was run?
The growth was -46.6% (active).

For `CN1CCCc2cc(/C=C3\SC(=S)N(C(Cc4ccc(O)cc4)C(=O)O)C3=O)ccc21` (configuration not stated), which growth is on record?
Its growth is 99.9% (inactive).

`Cc1c(C)c(C)c([N+](=O)[O-])c([N+](=O)[O-])c1C` was tested. Which growth did it give?
Its growth is 109% (inactive).

Which growth does the source give for `CSc1nc(-c2ccc(O)cc2O)c2c(=O)[nH]c(Nc3ccc(S(=O)(=O)Nc4nc(C)cc(C)n4)cc3)nc2n1` here?
Its growth is 114% (inactive).

`C=C(c1ccc(C(=O)NCCCn2ccnc2)cc1)c1cc2c(cc1C)C(C)(C)CCC2(C)C` was tested. Which growth did it give?
The growth was -47.5% (active).

`Cc1c(Cl)cc(Cl)c(N)c1Cl` was tested. Which growth did it give?
The growth was 102% (inactive).

Which growth does the source give for `CCN1C(=O)N(CC)C2C1NN=c1s/c(=C\c3cc4ccccc4[nH]3)c(=O)n12` (configuration not stated) here?
The growth was -62% (active).

`Cc1ccc(C(=NN=C(N)N)c2ccc(C)cc2)cc1` was tested. Which growth did it give?
Its growth is -28% (active).

How did the growth turn out when `Nc1ccc(C2=NN(c3ccccc3)C(c3ccc(Cl)cc3)C2)cc1` (configuration not stated) was run?
Its growth is 59.6% (inactive).

For `C#CCSc1nnnn1-c1ccc(Br)c(C)c1`, which growth is on record?
The growth was 88.4% (inactive).

`COc1cnc2c(c1)C(=O)c1c-2n(CCCNC2=NCCS2)c(=O)c2cc(Cl)ccc12` was tested. Which growth did it give?
The growth was -63.8% (active).
